For assay [1], the target named is T1, Protein deacetylase HDAC6 (Homo sapiens) (UniProt Q9UBN7).
T1 sequence (whole entry): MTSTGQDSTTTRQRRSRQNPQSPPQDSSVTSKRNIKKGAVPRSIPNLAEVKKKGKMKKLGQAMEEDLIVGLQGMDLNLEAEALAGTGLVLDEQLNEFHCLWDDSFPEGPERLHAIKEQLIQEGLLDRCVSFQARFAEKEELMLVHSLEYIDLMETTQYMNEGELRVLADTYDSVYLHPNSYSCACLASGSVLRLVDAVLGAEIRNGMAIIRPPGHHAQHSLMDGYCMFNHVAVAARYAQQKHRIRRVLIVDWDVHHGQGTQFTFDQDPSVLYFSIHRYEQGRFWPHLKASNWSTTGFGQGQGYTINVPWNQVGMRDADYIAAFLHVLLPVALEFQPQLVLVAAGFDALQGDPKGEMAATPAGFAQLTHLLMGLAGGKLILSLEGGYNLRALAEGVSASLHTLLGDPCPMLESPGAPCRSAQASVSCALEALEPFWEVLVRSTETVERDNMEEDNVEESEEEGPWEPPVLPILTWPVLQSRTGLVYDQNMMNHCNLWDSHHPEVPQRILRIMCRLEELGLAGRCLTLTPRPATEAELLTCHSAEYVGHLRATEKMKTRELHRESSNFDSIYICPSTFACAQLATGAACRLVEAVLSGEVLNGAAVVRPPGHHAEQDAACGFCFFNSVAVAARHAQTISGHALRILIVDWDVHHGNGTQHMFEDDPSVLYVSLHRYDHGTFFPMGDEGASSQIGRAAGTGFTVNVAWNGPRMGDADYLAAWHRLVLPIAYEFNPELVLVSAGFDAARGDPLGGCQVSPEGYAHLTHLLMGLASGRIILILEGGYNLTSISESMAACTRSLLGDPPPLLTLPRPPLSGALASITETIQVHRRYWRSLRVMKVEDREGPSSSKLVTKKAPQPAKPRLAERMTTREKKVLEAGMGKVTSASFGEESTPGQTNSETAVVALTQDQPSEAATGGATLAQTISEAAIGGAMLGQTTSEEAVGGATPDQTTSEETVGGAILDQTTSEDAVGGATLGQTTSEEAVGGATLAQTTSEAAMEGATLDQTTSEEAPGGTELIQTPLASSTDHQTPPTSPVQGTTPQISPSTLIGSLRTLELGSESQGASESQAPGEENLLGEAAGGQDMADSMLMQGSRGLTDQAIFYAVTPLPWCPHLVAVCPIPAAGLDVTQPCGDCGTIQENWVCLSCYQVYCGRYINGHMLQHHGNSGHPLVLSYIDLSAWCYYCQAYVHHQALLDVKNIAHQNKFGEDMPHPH
The conditions noted are these: at 10 µM.

For assay [2], the target named is Protein deacetylase HDAC6 (Homo sapiens) (UniProt Q9UBN7). The conditions noted are these: at 10 µM. The source holds these as a separate data set.

The campaign covered roughly 5,600 compounds. About 390 (7%) showed an effect of 50% or more. The sample holds strong results, similar compounds and a random draw of the others, so the mix is not that of the screen.

One may read the inhibition as the drop in the measured response relative to a control, in per cent.

On to `O=c1[nH]c2ccccc2n1CCCN1CCN(C(c2ccccc2)c2ccccc2)CC1`, for which, in assay [1], the inhibition was -9.27%.
Consider `C[C@@H]1OC(O)[C@H](O)[C@H](O)[C@H]1O` (stereo partly specified), for which the inhibition in assay [1] was 8.33%.
For the compound `C[C@@](Cc1ccc(O)c(O)c1)(NN)C(=O)O`, in assay [1], the inhibition was -8.77%.
Regarding `Cc1[nH]c(/C=C2\C(=O)Nc3ccccc32)c(C)c1CCC(=O)O`, the inhibition in assay [1] came to 30.1%.
As to `CN[C@@H]1[C@@H](O)[C@H](O[C@@H]2[C@@H](O)[C@H](O[C@H]3O[C@H](CN)[C@@H](O)[C@H](O)[C@H]3O)[C@@H](N)C[C@H]2NC(=O)[C@@H](O)CN)OC[C@]1(C)O`, the inhibition in assay [1] was -4.97%.
Regarding `CC1(C)Oc2ccc(C#N)cc2[C@@H](OC2=CC(=O)CC2)[C@@H]1O`, the inhibition in assay [1] is 3.84%.
Still for that read-out and setting: with `CCN(CC)C(C)CN1c2ccccc2Sc2ccccc21` (stereo unspecified) the figure was 11.7%; with `CN(NC(=O)CC(=O)NN(C)C(=S)c1ccccc1)C(=S)c1ccccc1`, 1.95%; with `c1ccc(-c2nc(CN3CCN(c4ncccn4)CC3)c[nH]2)cc1`, -4.48%.
Consider `N#C/C(=C\c1ccc(O)c(O)c1)C(=O)NCCCc1ccccc1`, for which, in assay [1], the inhibition stood at 88.2%.
Take `CN1CCCC(CN2c3ccccc3Sc3ccccc32)C1` (stereo unspecified): the inhibition in assay [1] was 48.4%.
Regarding `O=C1Nc2cc(Br)ccc2/C1=C1/Nc2ccccc2/C1=N\O`, in assay [1], the inhibition stood at 93.4%.
With `COc1ccc(-c2ccc(=N)n(CCCC(=O)O)n2)cc1`, the inhibition in assay [1] is 8.71%.
Regarding `COc1ccc2[nH]c(SCc3ncc(C)c(OC)c3C)nc2c1`, the inhibition in assay [1] came to 62.8%.
Consider `O=C(NC1CCN(Cc2ccccc2)CC1)c1ccc(I)cc1`, for which the inhibition in assay [1] turned out to be 21.3%.
`CC1(C)Oc2ccc(C#N)cc2[C@@H](N2CCCC2=O)[C@@H]1O`: in assay [1], the inhibition amounted to -9.16%.
Take `CCOC(=O)Nc1ccc2c(c1)N(C(=O)CCN1CCOCC1)c1ccccc1S2`: the inhibition in assay [1] is -0.7%.
Still for that read-out and setting: with `CCCC(=O)C1(c2ccccc2)CCN(C(=O)[C@@H](Cc2ccc(OC)cc2)NC(=O)[C@@H](N)Cc2cncn2C)CC1` the figure was 4.5%; with `CN(C)CCC=C1c2ccccc2COc2ccccc21`, -7.53%; with `C=C[C@]1(C)CC[C@@H](C(=C)C)C[C@H]1C(=C)C`, 7.53%.
Turning to AUROTHIOGLUCOSE, CHEMBL1697725, the inhibition in assay [2] worked out at 8.56%.
For `O=[N+]([O-])c1ccc2c(c1)S(=O)(=O)C=C2`, the inhibition in assay [1] is 20.7%.
The same measure, in the same setting: with `Cc1cnc(-c2ccccc2C(C)C)nc1NCc1ccc(-n2ccnn2)cc1` the figure was 23.1%; with `Cc1noc2c1-c1ccccc1C(c1ccc(Cl)cc1)=N[C@H]2CC(N)=O`, 43.6%.
For `COc1cc2ncc(-c3ccccc3)nc2cc1OC`, in assay [1], the inhibition was 97.8%.
Still for that read-out and setting: with `Nc1nc(N)c2nc(-c3ccccc3)c(N)nc2n1` the figure was 19.4%; with `CN(C(=O)CCCOc1ccc2[nH]c(=O)ccc2c1)C1CCCCC1`, -1.06%.
The same measure, in the same setting: with `CC(=O)OCC(=O)[C@@]1(O)[C@@H](C)C[C@H]2[C@@H]3CCC4=CC(=O)C=C[C@]4(C)[C@@]3(F)[C@@H](O)C[C@@]21C` the figure was 8.96%.
Turning to `Cc1cc(N)c2ccccc2[n+]1CCCCCCCCCC[n+]1c(C)cc(N)c2ccccc21`, the inhibition in assay [1] turned out to be -8%.
As for `O=C(Cc1ccc(-c2ccccc2)cc1)Nc1ccccn1`, in assay [1], the inhibition was 56.6%.
Regarding `Cc1cc(C(=O)Nc2nc3cccc(Cl)c3n2[C@@H]2CCCCN(C(=O)/C=C/CN(C)C)C2)ccn1`, in assay [1], the inhibition is -3.32%.
For the compound `O=C(c1ccc(/C=C/c2n[nH]c3ccccc23)cc1)N1CCNCC1`, the inhibition in assay [1] turned out to be 94.8%.
In the case of `CC(N)(C(=O)O)c1ccc(-c2nnn[nH]2)cc1` (stereo unspecified), the inhibition in assay [1] stood at -2%.
Turning to `C/C(=N\NC(=O)[C@@H]1C(=O)NC[C@H]1c1ccccc1)c1cccc(Br)c1`, the inhibition in assay [1] was found to be 17.4%.
Turning to `Clc1ccccc1CNC[C@H]1CC[C@H](CNCc2ccccc2Cl)CC1`, the inhibition in assay [1] was determined as 9.4%.
Same read-out and setting: with `C[C@H]1[C@H](C)CC[C@]2(C(=O)O)CC[C@]3(C)C(=CC[C@@H]4[C@@]5(C)C[C@@H](O)[C@H](O)C(C)(C)[C@@H]5CC[C@]43C)[C@H]12` the figure was -2.75%; with `COc1ccc2[nH]c(-c3ccccc3)c(CCNC(C)=O)c2c1`, 9.99%.
Consider `COC(=O)Nc1nc2cc(C(=O)c3ccccc3)ccc2[nH]1`, for which the inhibition in assay [1] was found to be -5.79%.
In the case of `CCN(c1cc(C#CCN2CCOCC2)cc(C(=O)NCc2c(C)cc(C)[nH]c2=O)c1C)[C@H]1CC[C@H](N(C)CCOC)CC1`, the inhibition in assay [1] was -8.25%.
As to `CCCC(=O)Nc1cccc(NC(=O)c2ccccc2Br)c1`, the inhibition in assay [1] is 21%.
Consider `Nc1nccc2c1ncn2[C@@H]1C=C(CO)[C@@H](O)[C@H]1O`, for which the inhibition in assay [1] is -4.17%.
For `Oc1ccc2ccccc2c1SSc1c(O)ccc2ccccc12`, in assay [1], the inhibition is 0.31%.
Still for that read-out and setting: with `C[N+]1(CCCCC[N+]2(C)CCCC2)CCCC1` the figure was 1.14%.
Turning to `CC(C)c1ccc2c(c1)CC[C@H]1[C@](C)(CN)CCC[C@]21C`, in assay [1], the inhibition was 10.1%.
In the case of `O=C(c1cccc(Br)c1)N1CCC(N2CCCC2)CC1`, the inhibition in assay [1] stood at 1.11%.
Same read-out and setting: with `CCCCn1ccc(N2CCC(c3ccccc3)CC2)c(Cl)c1=O` the figure was 59.9%.
In the case of `COC(=O)Nc1nc2cc(Sc3ccccc3)ccc2[nH]1`, the inhibition in assay [1] came to 65.2%.
Turning to `O=C(N[C@@H]1CC[C@@H](c2cccc(F)c2F)CN(CC(F)(F)F)C1=O)N1CCC(n2c(=O)[nH]c3ncccc32)CC1`, the inhibition in assay [1] came out at 21.5%.
Still for that read-out and setting: with `COC1=C2C[C@@H](C)C[C@H](OC)[C@H](O)[C@@H](C)/C=C(\C)[C@H](OC(N)=O)[C@@H](OC)/C=C\C=C(/C)C(=O)NC(=CC1=O)C2=O` the figure was 19.3%; with `CCCCCNCC(N)=O`, 19.9%.
As for `CN1CCN(c2ccc(-c3cccc(CN4CCOCC4)c3)cc2NC(=O)c2c[nH]c(=O)cc2C(F)(F)F)CC1`, in assay [1], the inhibition worked out at 19.4%.
